Assay results: the supplement of paper PMC10849652
Targets with a hit are over-represented here; the source holds about 7,900 in all. About 0.6% of all pairs of compound and target were hits. A number with no mark means an inactive call.

What was measured:
Test in all cases: log2 fold change, soluble protein after heating vs DMSO (PISA); higher = thermal stabilisation; K562 cells, 10 uM, 30 min; active = over 0.2 and 3.5 SD of the protein, either way, in both replicates (recomputed)
[1] = compound: CC[C@@H]1C(=O)N(C)c2cnc(Nc3ccc(C(=O)NC4CCN(C)CC4)cc3OC)nc2N1C1CCCC1
Procedure, shortened: (§1)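 Soluble protein was defined as the supernatant after 21,000xg for 90 min. It came from K562 cells at 2×10^6 cells/mL given 10 μM compound for 30 min, heated in aliquots for 3 min across 48°C-58°C, pooled, and extracted in PBS with 0.5% NP-40 at 4°C, and was quantified by TMTpro 16plex LC-MS/MS with equalised channel sums. Thermal stability against control samples, from duplicates, is reported as log2 fold change.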

volasertib = compound: CC[C@@H]1C(=O)N(C)c2cnc(Nc3ccc(C(=O)N[C@H]4CC[C@H](N5CCN(CC6CC6)CC5)CC4)cc3OC)nc2N1C(C)C [volasertib]
Procedure, shortened: as §1

[2] = compound: CC[C@H](C)N1C=C(C2=C(C=C(C=C21)C3=CN=C(C=C3)N4CCNCC4)C(=O)NCC5=C(C=C(NC5=O)C)C)C
Procedure, shortened: as §1

epoxomicin = compound: CC[C@H](C)[C@@H](C(=O)N[C@@H]([C@@H](C)O)C(=O)N[C@@H](CC(C)C)C(=O)[C@]1(CO1)C)NC(=O)[C@H]([C@@H](C)CC)N(C)C(=O)C [epoxomicin]
Procedure, shortened: as §1

[3] = compound: CCn1c(C(=O)N(C2CC2)C2CC2)cc2c3c(ncn3C)c(Nc3cc(C)n(C)n3)nc21
Procedure, shortened: as §1

[4] = compound: CCn1cc(-c2ccnc3[nH]c(-c4cccc(CN(C)C)c4)cc23)c(-c2ccc(NC(=O)N(C)C)cc2)n1
Procedure, shortened: as §1

[5] = compound: CN(C)CC(=O)Nc1ccc2[nH]c(=O)c3ccccc3c2c1
Procedure, shortened: as §1

rosiglitazone = compound: CN(CCOC1=CC=C(C=C1)C[C@H]2C(=O)NC(=O)S2)C3=CC=CC=N3 (racemic) [rosiglitazone]
Procedure, shortened: as §1

[6] = compound: CN1C2=C(C3=C1C(=O)N(N=C3)CC4=CC(=CC=C4)N)SC(=C2)S(=O)C
Procedure, shortened: as §1

[7] = compound: CN1CCC(CNc2ccc3ncc(-c4cccc(OC(F)(F)F)c4)n3n2)CC1
Procedure, shortened: as §1

saracatinib = compound: CN1CCN(CCOc2cc(OC3CCOCC3)c3c(Nc4c(Cl)ccc5c4OCO5)ncnc3c2)CC1 [saracatinib]
Procedure, shortened: as §1

sotrastaurin = compound: CN1CCN(c2nc(C3=C(c4c[nH]c5ccccc45)C(=O)NC3=O)c3ccccc3n2)CC1 [sotrastaurin]
Procedure, shortened: as §1

alvocidib = compound: CN1CC[C@H](c2c(O)cc(O)c3c(=O)cc(-c4ccccc4Cl)oc23)[C@H](O)C1 [alvocidib]
Procedure, shortened: as §1

Tubastatin A = compound: CN1CCc2c(c3ccccc3n2Cc2ccc(C(=O)NO)cc2)C1 [Tubastatin A]
Procedure, shortened: as §1

[8] = compound: CNC(=O)C1=CC=CC=C1NC2=NC(=NC=C2Cl)NC3=C(C=C(C=C3)N4CCOCC4)OC
Procedure, shortened: as §1

defactinib = compound: CNC(=O)c1ccc(Nc2ncc(C(F)(F)F)c(NCc3nccnc3N(C)S(C)(=O)=O)n2)cc1 [defactinib]
Procedure, shortened: as §1

rucaparib = compound: CNCc1ccc(-c2[nH]c3cc(F)cc4c3c2CCNC4=O)cc1 [rucaparib]
Procedure, shortened: as §1

[9] = compound: CNc1nc(-c2ccc3c(N)n[nH]c3c2)cc(N2C[C@@H](C(=O)NC3CCCCC3)CC[C@H]2C)n1
Procedure, shortened: as §1

encorafenib = compound: COC(=O)N[C@@H](C)CNc1nccc(-c2cn(C(C)C)nc2-c2cc(Cl)cc(NS(C)(=O)=O)c2F)n1 [encorafenib]
Procedure, shortened: as §1

[10] = compound: COC(=O)[C@H](CCSC)NC(=O)C1=C(C=C(C=C1)NC[C@H](CS)N)C2=CC=CC=C2
Procedure, shortened: as §1

UniProt Q9GZT9, sequence (Q9GZT9 whole entry, looked up): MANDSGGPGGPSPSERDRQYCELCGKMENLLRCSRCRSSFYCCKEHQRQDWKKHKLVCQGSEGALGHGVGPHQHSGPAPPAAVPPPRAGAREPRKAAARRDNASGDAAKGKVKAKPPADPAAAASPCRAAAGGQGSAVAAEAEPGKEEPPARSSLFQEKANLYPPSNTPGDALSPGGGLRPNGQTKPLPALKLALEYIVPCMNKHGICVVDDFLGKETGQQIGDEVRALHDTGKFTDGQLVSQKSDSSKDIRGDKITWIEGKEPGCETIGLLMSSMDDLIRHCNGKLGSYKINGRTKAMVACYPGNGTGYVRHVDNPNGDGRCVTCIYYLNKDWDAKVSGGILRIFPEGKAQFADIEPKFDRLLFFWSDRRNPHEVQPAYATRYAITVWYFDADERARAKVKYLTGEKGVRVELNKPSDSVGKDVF
UniProt Q96KC8, sequence (Q96KC8 whole entry, looked up): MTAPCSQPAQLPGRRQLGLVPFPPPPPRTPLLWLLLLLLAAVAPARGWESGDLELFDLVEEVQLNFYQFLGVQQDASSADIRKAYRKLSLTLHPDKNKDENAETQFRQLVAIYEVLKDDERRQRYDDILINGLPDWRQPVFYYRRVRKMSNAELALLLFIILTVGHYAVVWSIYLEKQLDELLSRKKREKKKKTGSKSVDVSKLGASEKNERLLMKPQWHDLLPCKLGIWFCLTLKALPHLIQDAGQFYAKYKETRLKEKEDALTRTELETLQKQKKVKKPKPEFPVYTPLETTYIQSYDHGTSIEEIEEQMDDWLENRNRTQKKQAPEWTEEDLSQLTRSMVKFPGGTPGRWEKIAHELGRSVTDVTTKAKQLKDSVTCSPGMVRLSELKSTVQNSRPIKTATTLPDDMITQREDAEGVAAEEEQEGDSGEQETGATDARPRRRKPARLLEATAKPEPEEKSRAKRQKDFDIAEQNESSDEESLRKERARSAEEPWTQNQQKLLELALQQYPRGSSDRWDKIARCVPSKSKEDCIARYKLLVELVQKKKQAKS
UniProt O60888, sequence (O60888 whole entry, looked up): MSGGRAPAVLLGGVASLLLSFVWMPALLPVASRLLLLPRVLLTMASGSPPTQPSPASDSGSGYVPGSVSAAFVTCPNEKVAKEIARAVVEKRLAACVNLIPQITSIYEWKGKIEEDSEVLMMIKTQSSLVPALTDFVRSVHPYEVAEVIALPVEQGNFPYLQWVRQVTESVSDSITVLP
UniProt Q8NBA8, sequence (Q8NBA8 whole entry, looked up): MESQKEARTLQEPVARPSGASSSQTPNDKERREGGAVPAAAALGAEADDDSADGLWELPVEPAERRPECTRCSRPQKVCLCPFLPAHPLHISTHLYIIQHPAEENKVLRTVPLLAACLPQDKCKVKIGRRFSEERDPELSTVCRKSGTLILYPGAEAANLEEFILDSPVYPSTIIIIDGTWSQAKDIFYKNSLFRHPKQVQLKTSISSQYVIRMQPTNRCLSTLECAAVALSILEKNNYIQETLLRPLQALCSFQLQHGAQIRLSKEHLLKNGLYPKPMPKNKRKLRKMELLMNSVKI
UniProt Q9BSJ8, sequence (Q9BSJ8 whole entry, looked up): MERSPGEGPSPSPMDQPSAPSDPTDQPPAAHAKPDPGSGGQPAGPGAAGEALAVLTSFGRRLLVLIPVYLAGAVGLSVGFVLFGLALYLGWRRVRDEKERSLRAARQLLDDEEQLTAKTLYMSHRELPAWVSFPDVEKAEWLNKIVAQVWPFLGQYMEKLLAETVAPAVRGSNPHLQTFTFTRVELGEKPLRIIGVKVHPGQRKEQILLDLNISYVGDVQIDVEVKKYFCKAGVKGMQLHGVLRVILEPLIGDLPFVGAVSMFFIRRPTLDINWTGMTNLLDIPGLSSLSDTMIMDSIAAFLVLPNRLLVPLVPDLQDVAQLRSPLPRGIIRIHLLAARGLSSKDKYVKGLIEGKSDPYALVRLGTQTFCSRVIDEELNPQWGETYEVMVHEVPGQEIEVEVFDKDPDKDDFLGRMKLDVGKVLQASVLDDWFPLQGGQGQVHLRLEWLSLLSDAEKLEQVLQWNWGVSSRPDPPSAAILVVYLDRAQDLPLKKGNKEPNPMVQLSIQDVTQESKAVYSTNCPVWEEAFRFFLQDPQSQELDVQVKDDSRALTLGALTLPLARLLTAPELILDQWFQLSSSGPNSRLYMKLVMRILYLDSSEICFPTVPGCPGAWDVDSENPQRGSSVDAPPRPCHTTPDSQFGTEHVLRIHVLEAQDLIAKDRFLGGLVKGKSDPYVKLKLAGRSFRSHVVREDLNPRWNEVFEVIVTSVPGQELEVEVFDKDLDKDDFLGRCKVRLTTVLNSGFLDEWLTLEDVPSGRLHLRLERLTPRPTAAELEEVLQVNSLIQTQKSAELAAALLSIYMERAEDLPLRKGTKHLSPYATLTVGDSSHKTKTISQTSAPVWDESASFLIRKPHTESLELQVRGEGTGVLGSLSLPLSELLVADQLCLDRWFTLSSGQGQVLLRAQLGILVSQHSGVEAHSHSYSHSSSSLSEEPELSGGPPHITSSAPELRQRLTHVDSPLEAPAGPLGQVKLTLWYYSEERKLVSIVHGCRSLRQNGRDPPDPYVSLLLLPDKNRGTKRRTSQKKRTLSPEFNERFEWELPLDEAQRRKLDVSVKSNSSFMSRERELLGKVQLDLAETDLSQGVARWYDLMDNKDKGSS
UniProt Q7Z7A3, sequence (Q7Z7A3 whole entry, looked up): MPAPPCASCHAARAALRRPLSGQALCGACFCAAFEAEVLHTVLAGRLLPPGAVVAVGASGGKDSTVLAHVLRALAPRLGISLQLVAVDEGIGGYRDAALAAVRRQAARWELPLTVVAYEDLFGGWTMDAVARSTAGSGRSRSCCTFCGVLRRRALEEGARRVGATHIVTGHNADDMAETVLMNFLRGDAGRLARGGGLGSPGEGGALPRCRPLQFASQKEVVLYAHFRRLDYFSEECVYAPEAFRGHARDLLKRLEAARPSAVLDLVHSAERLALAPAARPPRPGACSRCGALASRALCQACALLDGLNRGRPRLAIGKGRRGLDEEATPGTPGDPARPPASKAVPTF
UniProt P39880, sequence (P39880 whole entry, looked up): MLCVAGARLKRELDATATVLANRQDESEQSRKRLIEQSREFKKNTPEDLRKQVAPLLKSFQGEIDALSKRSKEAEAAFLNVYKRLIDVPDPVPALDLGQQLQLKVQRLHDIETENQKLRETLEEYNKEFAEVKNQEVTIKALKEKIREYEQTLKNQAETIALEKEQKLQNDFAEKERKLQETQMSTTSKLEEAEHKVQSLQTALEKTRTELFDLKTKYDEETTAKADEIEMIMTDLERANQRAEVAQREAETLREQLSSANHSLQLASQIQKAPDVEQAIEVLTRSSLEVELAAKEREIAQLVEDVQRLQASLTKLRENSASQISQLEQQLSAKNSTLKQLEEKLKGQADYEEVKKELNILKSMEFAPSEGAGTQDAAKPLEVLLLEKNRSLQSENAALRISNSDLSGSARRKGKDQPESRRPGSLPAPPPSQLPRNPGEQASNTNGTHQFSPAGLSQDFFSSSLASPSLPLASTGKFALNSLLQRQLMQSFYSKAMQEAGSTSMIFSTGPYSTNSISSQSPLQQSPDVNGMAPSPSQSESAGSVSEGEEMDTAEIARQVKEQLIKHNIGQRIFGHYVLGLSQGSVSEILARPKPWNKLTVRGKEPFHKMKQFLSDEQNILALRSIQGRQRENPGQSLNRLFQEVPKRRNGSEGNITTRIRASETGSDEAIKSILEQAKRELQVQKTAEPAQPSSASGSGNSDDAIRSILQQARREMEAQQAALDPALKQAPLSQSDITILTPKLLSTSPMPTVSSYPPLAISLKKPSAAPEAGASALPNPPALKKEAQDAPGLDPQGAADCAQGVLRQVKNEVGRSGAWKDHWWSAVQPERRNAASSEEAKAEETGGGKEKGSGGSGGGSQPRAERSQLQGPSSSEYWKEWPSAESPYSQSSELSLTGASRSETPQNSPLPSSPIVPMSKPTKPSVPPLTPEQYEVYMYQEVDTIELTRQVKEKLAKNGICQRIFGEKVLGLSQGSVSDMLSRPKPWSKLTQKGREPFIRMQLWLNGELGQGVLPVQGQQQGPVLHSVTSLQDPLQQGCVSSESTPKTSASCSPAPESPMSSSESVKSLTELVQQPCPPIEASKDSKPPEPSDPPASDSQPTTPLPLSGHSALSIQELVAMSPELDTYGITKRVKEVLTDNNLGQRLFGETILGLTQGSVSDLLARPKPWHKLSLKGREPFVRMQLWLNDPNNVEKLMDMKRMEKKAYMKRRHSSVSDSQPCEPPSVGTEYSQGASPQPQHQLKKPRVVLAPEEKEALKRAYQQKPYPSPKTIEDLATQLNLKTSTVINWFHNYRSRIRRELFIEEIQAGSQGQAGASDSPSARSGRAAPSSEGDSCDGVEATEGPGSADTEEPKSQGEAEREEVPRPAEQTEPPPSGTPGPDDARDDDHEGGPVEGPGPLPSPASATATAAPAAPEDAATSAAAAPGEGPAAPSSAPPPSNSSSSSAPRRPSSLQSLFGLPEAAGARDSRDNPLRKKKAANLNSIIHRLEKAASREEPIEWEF
UniProt Q5QP82, sequence (Q5QP82 whole entry, looked up): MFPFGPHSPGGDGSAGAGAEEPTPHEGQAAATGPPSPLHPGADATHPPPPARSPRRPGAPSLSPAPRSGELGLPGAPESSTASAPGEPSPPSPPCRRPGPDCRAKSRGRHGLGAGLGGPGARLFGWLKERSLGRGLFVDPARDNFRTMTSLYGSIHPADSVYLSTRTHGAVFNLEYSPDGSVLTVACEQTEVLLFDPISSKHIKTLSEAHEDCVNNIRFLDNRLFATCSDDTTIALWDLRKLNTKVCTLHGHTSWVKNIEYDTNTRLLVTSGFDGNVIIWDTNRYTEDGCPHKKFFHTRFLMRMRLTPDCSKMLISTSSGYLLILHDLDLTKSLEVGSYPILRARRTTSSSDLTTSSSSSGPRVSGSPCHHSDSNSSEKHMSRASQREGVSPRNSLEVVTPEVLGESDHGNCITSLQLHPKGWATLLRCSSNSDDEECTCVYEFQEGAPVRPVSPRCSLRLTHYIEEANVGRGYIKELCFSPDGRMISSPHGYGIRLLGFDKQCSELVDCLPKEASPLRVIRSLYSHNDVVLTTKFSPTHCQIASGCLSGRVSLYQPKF

| Target | log2 fold change [1] | log2 fold change (volasertib) | log2 fold change [2] | log2 fold change (epoxomicin) | log2 fold change [3] | log2 fold change [4] | log2 fold change [5] | log2 fold change (rosiglitazone) | log2 fold change [6] | log2 fold change [7] | log2 fold change (saracatinib) | log2 fold change (sotrastaurin) | log2 fold change (alvocidib) | log2 fold change (Tubastatin A) | log2 fold change [8] | log2 fold change (defactinib) | log2 fold change (rucaparib) | log2 fold change [9] | log2 fold change (encorafenib) | log2 fold change [10] |
| --- | --- | --- | --- | --- | --- | --- | --- | --- | --- | --- | --- | --- | --- | --- | --- | --- | --- | --- | --- | --- |
| DNAJC1 (UniProt Q96KC8) | -0.097 | -0.185 | 0.024 | 0.037 | 0.008 | 0.014 | 0.002 | 0.014 | -0.01 | -0.144 | -0.02 | -0.028 | -0.012 | 0.018 | 0.046 | 0.004 | 0.03 | -0.011 | 0.003 | 0.005 |
| DUS2 (UniProt Q9NX74) | -0.052 | -0.242 | 0.037 | 0.059 | -0.059 | -0.029 | 0.055 | 0.063 | 0.115 | -0.02 | 0.112 | -0.098 | -0.041 | 0.041 | -0.048 | -0.093 | 0.042 | -0.113 | 0.09 | -0.02 |
| EGLN1 (UniProt Q9GZT9) | 0.117 | -0.001 | 0.048 | 0.078 | -0.011 | -0.004 | 0.007 | 0.035 | -0.006 | -0.052 | -0.01 | -0.074 | -0.003 | -0.296 (active) | 0.065 | -0.027 | 0.114 | 0.03 | 0.001 | 0.002 |
| CUTA isoform 2 (UniProt O60888) | 0.063 | -0.057 | -0.033 | 0.125 | 0.03 | -0.109 | 0.175 | -0.13 | 0.164 | -0.027 | 0.202 | 0.097 | -0.158 | 0.049 | 0.003 | -0.027 | -0.035 | 0.034 | -0.002 | 0.122 |
| CTU1 (UniProt Q7Z7A3) | -0.052 | -0.117 | 0.026 | 0.045 | -0.017 | -0.057 | 0.065 | 0.055 | -0.098 | -0.233 (active) | 0.01 | -0.038 | -0.19 | -0.029 | -0.045 | -0.036 | -0.003 | 0.09 | 0.02 | -0.031 |
| DCAF6 isoform 3 (UniProt Q58WW2) | 0.077 | 0.05 | -0.064 | 0.025 | 0.013 | -0.03 | -0.035 | 0.006 | 0.006 | 0.004 | 0.093 | 0.001 | 0.001 | -0.05 | -0.027 | -0.012 | -0.028 | -0.051 | 0 | 0.034 |
| EHD2 (UniProt Q9NZN4) | -0.073 | -0.243 (active) | 0.027 | 0.023 | -0.029 | -0.085 | 0.007 | 0.039 | -0.045 | -0.002 | 0.016 | 0.017 | -0.017 | 0.048 | -0.031 | -0.12 | -0.019 | -0.053 | 0.046 | -0.061 |
| F5 (UniProt P12259) | -0.06 | 0.105 | -0.018 | -0.125 | 0.163 | -0.048 | -0.09 | -0.054 | 0.141 | -0.009 | -0.003 | 0.139 | 0.134 | -0.076 | 0.133 | 0.081 | -0.079 | -0.068 | 0.037 | 0.039 |
| DCAF10 (UniProt Q5QP82) | -0.003 | 0.029 | -0.038 | -0.102 | -0.049 | -0.018 | -0.043 | -0.015 | -0.026 | 0.022 | 0.09 | 0.021 | -0.011 | -0.094 | -0.018 | -0.009 | -0.083 | 0.007 | 0.052 | 0 |
| DTWD1 (UniProt Q8N5C7) | -0.081 | -0.196 | -0.07 | -0.054 | 0.018 | -0.033 | 0.036 | 0.057 | -0.046 | 0.089 | 0.007 | -0.02 | -0.122 | -0.014 | 0.007 | -0.03 | 0.011 | 0.152 | 0.051 | -0.143 |
| CTNNB1 (UniProt P35222) | 0.2 | -0.162 | -0.116 | 0.887 (active) | -0.027 | -0.304 | -0.151 | 0.124 | -0.185 | 0.379 | 0.032 | 1.08 (active) | 0.037 | 0.148 | -0.065 | 0.074 | -0.145 | -0.025 | 0.079 | -0.015 |
| DHX16 (UniProt O60231) | -0.032 | -0.158 | 0.032 | 0.051 | -0.05 | -0.054 | -0.025 | 0.031 | -0.033 | -0.012 | 0.024 | -0.037 | -0.045 | -0.001 | -0.042 | -0.035 | -0.027 | 0.028 | 0.019 | -0.013 |
| DTWD2 (UniProt Q8NBA8) | -0.047 | -0.048 | 0.057 | -0.015 | 0.057 | -0.018 | -0.106 | 0.005 | -0.066 | 0.035 | -0.032 | -0.228 | 0.059 | -0.029 | 0.111 | -0.022 | 0.05 | 0.04 | 0.002 | -0.032 |
| DAB2 (UniProt P98082) | -0.204 | -0.289 (active) | 0.042 | -0.004 | -0.014 | 0.022 | 0.132 | 0.032 | 0.032 | -0.111 | -0.044 | 0.009 | -0.084 | 0.139 | 0.031 | -0.026 | 0.043 | 0.05 | 0.077 | -0.13 |
| ESYT1 isoform 2 (UniProt Q9BSJ8) | 0.007 | -0.37 | 0.099 | 0.026 | -0.09 | 0 | 0.033 | 0.045 | 0.063 | 0.115 | -0.148 | -0.208 | -0.05 | 0.031 | -0.034 | -0.043 | 0.154 | 0.099 | 0.175 | -0.099 |
| CUX1 isoform 3 (UniProt P39880) | 0.008 | -0.153 | 0.036 | 0.027 | -0.041 | -0.008 | -0.019 | 0.125 | 0.004 | -0.123 | 0.002 | -0.003 | -0.02 | 0.021 | 0.012 | -0.065 | 0.037 | -0.062 | -0.018 | 0.01 |
